An excerpt weighted towards active compounds, which were near 1.1% of everything screened.
HTR5A ag ctr = activates human HTR5A in OPRM1-OPRD1 agonist counter-screen; AID 504692; P47898; 0.61% of 340,000 active; HTR5A agonist assay, luminescence, cell-based; activation, % at 9.3 µM; in the data active means activation mostly above about 9.5%, no sharp cut-off; inactive means mostly below about 7.6%
OPRM1-OPRD1 inv = inverse agonist of human OPRM1-OPRD1 heterodimerization | P35372+P41143 | cell-based MOR-DOR heterodimer luminescence, inverse agonism | inhibition, % at 9.3 µM | 0.21% of 340,000 active | AID 504357; in the data active means inhibition above about 22%, passing the limit was not always enough
Target sequence (P35372 whole entry, looked up): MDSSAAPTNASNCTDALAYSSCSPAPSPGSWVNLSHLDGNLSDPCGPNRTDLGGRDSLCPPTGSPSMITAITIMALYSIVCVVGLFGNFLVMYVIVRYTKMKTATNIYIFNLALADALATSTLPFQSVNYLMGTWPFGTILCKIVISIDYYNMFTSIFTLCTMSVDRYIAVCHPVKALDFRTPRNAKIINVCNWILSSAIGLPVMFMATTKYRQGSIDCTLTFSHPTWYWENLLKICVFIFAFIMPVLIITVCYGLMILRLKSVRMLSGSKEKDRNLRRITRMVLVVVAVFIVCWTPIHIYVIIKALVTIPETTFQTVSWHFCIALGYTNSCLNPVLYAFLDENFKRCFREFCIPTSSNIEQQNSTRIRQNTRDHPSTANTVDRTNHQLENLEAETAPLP
Target sequence (P41143 whole entry, looked up): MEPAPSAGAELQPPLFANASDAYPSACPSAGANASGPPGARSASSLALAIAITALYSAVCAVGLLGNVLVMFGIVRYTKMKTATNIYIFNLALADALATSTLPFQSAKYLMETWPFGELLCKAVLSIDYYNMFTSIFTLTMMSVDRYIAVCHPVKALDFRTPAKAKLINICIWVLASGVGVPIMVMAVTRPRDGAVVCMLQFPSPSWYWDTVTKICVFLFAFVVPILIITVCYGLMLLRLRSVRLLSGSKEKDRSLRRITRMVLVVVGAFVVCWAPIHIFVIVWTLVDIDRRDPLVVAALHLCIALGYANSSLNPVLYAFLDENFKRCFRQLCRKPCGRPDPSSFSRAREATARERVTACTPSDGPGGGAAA
HTR5A inv ag = inverse agonist of human HTR5A in OPRM1-OPRD1 counter-screen. P47898. HTR5A cell line, luminescence, inverse agonism. 0.083% of 340,000 active. inhibition, % at 9.3 µM; in the data active means inhibition mostly above about 23%, no sharp cut-off; inactive means mostly below about 18%
MOR-DOR ag-1 = OPRM1-OPRD1 heterodimerization agonism; cells, luminescence; activation, % at 9.3 µM; 0.3% of 340,000 active; AID 504326
MOR-DOR ag-2 = promotes OPRM1-OPRD1 heterodimerization in HTR5A counter-screen; activation, % at 9.3 µM; 13% of 800 active; shares compounds with HTR5A ag ctr; U2OS counter-screen cells, complementation luminescence, 3 h
HTR5A ag conf = confirmation of human HTR5A agonists; 17% of 800 active; AID 504915; activation, % at 9.3 µM; HTR5A agonist cell assay, luminescence; shares compounds with HTR5A ag ctr; in the data active means activation above about 17%
Each line names hits and unclear results; the compound was inactive in the other large screens (follow-up assays come after a bar, where shown). Unless noted, no stated cut-off is given here; in the data, active means activation above about 18%; inactive means the rest.

Cc1cc(C)n2nc(CC(=O)NNC(=O)c3ccccc3Cl)nc2n1	none
Cc1ccc(C(=O)O/N=C2\CCSc3ccc(C)cc32)cc1	HTR5A ag ctr 37 | MOR-DOR ag-2 inactive | HTR5A ag conf inactive
COc1cc(C(=O)OCC(=O)c2ccc(S(=O)(=O)N3CCCCC3)cc2)cc(OC)c1OC	none
CCOC(=O)c1coc(CNC(=O)c2c(C)oc3c2CCCC3)c1	none
Cc1cc(-c2ccccc2)nc(SCc2ccc(C(=O)O)cc2)n1	none
O=[N+]([O-])c1ccccc1S(=O)(=O)N1CCN(C2CCN(Cc3ccccc3)CC2)CC1	none
Cc1cc2c(c(C)c1CCO)C(=O)[C@H](C)C2	none
CSc1cc(-c2ccc(Cl)cc2)[nH]c(=O)c1C#N	HTR5A ag ctr 17 | MOR-DOR ag-2 inactive | HTR5A ag conf inactive
Cc1ccc(C)c(NC(=O)C2CCN(S(=O)(=O)c3ccc4c(c3)NC(=O)CO4)CC2)c1	none
CCCCN(C)C(=O)c1cc2cc3ccc(OC)cc3nc2s1	HTR5A ag ctr 21 | MOR-DOR ag-2 inactive | HTR5A ag conf inactive
CC1(C)CC(n2c(NCCO)nc3c(c2=O)C2(CCCC2)Cc2ccccc2-3)CCO1 (centres undefined)	HTR5A ag ctr 23 | MOR-DOR ag-2 inactive | HTR5A ag conf inactive
CCCN(C(=O)c1ccc(OCC(C)C)cc1)c1c(N)n(Cc2ccccc2)c(=O)[nH]c1=O	none
COc1ccc(F)cc1S(=O)(=O)n1nc(C)cc1C	none
COc1ccccc1NOC(=O)CCOc1ccccc1	none
O=C(OCC(=O)N1CCOCC1)c1cc2ccccc2oc1=O	none
O=C(Nc1ccc(Oc2cccc(C(F)(F)F)c2)nc1)c1ccco1	none
Cc1oc2ccc(O)cc2c1C(=O)c1ccc([N+](=O)[O-])cc1	none
COc1cccc(NC(=O)CN(C)CC(=O)c2c(C)[nH]c3ccccc23)c1	none
C/C(=N/NS(=O)(=O)c1ccc(C)c(C)c1)c1c[nH]c2ccccc12	none
Cc1ccccc1C(=O)NCc1nnc(SCC(=O)N2CCN(c3ccccc3)CC2)n1C	none
COC(=O)c1c(NC(=O)C2COc3ccccc3O2)sc2c1CCN(C(C)=O)C2 (centres undefined)	none
Cn1cc(S(=O)(=O)NCc2cccs2)c(=O)n(C)c1=O	HTR5A ag ctr 19 | MOR-DOR ag-2 inactive | HTR5A ag conf inactive
CCN(CC)CCNC(=O)c1ccc(NC(=O)COc2ccc3c(c2)CCC3)cc1	HTR5A ag ctr 17 | MOR-DOR ag-2 inactive | HTR5A ag conf inactive
COC(=O)C1=C(C)N(Cc2ccccc2)C(=NCc2cc(OC)c(OC)c(OC)c2)N[C@H]1c1ccc(Br)cc1	HTR5A ag ctr 14 | MOR-DOR ag-2 inactive | HTR5A ag conf inactive
O=C(CNc1cccc(F)c1)N1CCc2ccccc2C1	none
COc1cccc(-c2sc3ccc(OC)cc3c2-c2ccc(OCCN3CCCC3)cc2)c1	none
CC(C)Oc1ccc(S(=O)(=O)N2CCCCC2)cc1NC(=O)C1CCC1	none
CN(CC(=O)NC1CCN(Cc2ccccc2)CC1)S(=O)(=O)c1ccc(Br)s1	HTR5A ag ctr 15 | MOR-DOR ag-2 inactive | HTR5A ag conf inactive
COc1cc2cnc(-c3ccsc3)cc2cc1OC	HTR5A ag ctr 22 | MOR-DOR ag-2 inactive | HTR5A ag conf inactive
CCC(CC)NC(=O)COn1nnc2ccc(S(=O)(=O)N3CCOCC3)cc21	none
O=C(CC(Cc1ccccc1)C(=O)O)Nc1ccccc1 (centres undefined)	none
CCCC1CCC(=C(C#N)C(N)=O)CC1 (centres undefined)	none
CCOc1ccc(C(=O)NCC(=O)N2CCN(c3ccccc3O)CC2)cc1	none
COc1cccc(-c2sc3ccccc3c2-c2ccc(OCCN3CCCC3)cc2)c1	HTR5A ag ctr 16 | MOR-DOR ag-2 inactive | HTR5A ag conf 19
CC1CCCN(CCCNC(=O)C2CCN(S(=O)(=O)N3CCC4(CC3)OCCO4)CC2)C1 (centres undefined)	none
O[C@@H]1C2CCCC1[C@]1(O)CCCCC1C2 (some centres undefined)	HTR5A ag ctr 19 | MOR-DOR ag-2 inactive | HTR5A ag conf inactive
C/C(=N/NS(=O)(=O)c1ccc(C)cc1C)c1c[nH]c2ccccc12	HTR5A ag ctr 18 | MOR-DOR ag-2 inactive | HTR5A ag conf inactive
O=C(CSc1ccccc1)NCC1(N2CCCCC2)CCCCC1	HTR5A ag ctr 17 | MOR-DOR ag-2 23 | HTR5A ag conf inactive
Oc1cccc2ccc(Nc3ccccn3)nc12	HTR5A ag ctr 16 | MOR-DOR ag-2 inactive | HTR5A ag conf inactive
CC(=O)N1CCc2c(sc(NC(=O)C3COc4ccccc4O3)c2C(N)=O)C1 (centres undefined)	HTR5A ag ctr 38 | MOR-DOR ag-2 inactive | HTR5A ag conf 49
CCCCNc1c(-c2cccc(-c3cc(C(C)=O)cs3)c2)nc2cc(C)ccn12	HTR5A ag ctr 24 | MOR-DOR ag-2 inactive | HTR5A ag conf inactive
CC1CCCC(C)N1C(=O)COC(=O)C12CC3CC(CC(Cl)(C3)C1)C2 (centres undefined)	none
CCn1c2ccccc2c2cc(NC(=O)CSc3nnc(-c4ccc(OC)cc4)n3N)ccc21	HTR5A ag ctr 19 | MOR-DOR ag-2 inactive | HTR5A ag conf inactive
C=CC[C@H](CC(=O)NCCO)C(=O)N[C@@H](COC(=O)[C@H](CC=C)CC(=O)OC(C)(C)C)Cc1c[nH]c2ccccc12	none
O=C(N/N=C/c1cn(Cc2cccc(F)c2)c2ccccc12)c1cc(O)cc(O)c1	HTR5A ag ctr 17 | MOR-DOR ag-2 284 | HTR5A ag conf inactive
O=c1[nH]c(C2CCN(S(=O)(=O)c3ccc(C(F)(F)F)cc3)CC2)nc2c1nnn2Cc1ccc(F)cc1	HTR5A ag ctr 18 | MOR-DOR ag-2 inactive | HTR5A ag conf inactive
CCOC(=O)C1=C(COC(=O)COc2cc(C)ccc2C)NC(=O)NC1C (centres undefined)	none
O=C(COC(=O)c1cccs1)Nc1ccc(F)c(F)c1	none
Cc1nc(Nc2ccc(Cl)cc2)c(C#N)c(=O)[nH]1	HTR5A ag ctr 16 | MOR-DOR ag-2 inactive | HTR5A ag conf inactive
O=C(O)c1ccc(NS(=O)(=O)c2cc(Cl)ccc2Cl)cc1	HTR5A ag ctr 16 | MOR-DOR ag-2 inactive | HTR5A ag conf inactive
CCOC(=O)c1ccccc1NC(=O)COC(=O)CCNS(=O)(=O)c1ccccc1	none
C[C@@H](CN1C(=O)C(=O)NC[C@@H]1C)NC(=O)CC12CC3CC(CC(C3)C1)C2	none
Cc1cc(NS(=O)(=O)c2ccc(NC(=O)COc3ccc(Cl)cc3Cl)cc2)no1	HTR5A ag ctr 20 | MOR-DOR ag-2 inactive | HTR5A ag conf inactive
CCCn1nc([N+](=O)[O-])c(C(C#N)c2nc3ccccc3o2)c(Cl)c1=O (centres undefined)	none
CCN(CC(=O)Nc1ccc(NC(C)=O)cc1)C(=O)c1ccc(C(=O)c2ccccc2)cc1	HTR5A ag ctr 22 | MOR-DOR ag-2 inactive | HTR5A ag conf 30
CCCCCCCCCCCCCCCC[n+]1cccc2ccccc21	HTR5A ag ctr 20 | MOR-DOR ag-2 494 | HTR5A ag conf inactive
COc1ccc(/C=N/NC(=O)c2ccc(COc3ccccc3Cl)o2)c(OC)c1C	HTR5A ag ctr 22 | MOR-DOR ag-2 inactive | HTR5A ag conf inactive

Screens as filed in PubChem.
